Most compounds without a hit are left out; they make up all but 3% or so of the library.
GRP78 ERSR act: ER stress response induction in glioma. U87-MG GRP78 promoter luciferase reporter, 16 h. Potency, µM, most hits filed as activators. 420,000 compounds, 0.02% hits. AID 602332; note: series mostly up to about 76 µM; nearly all actives have a fitted effect of over 35% in size
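Stably transfected U87-MG human glioma cells carrying a GRP78-based luminescent sensor were seeded at 1000 cells/well, pin-dosed with compounds and incubated 16 h. Luciferase reagent was then added, and end-point luminescence was read after 10 min at room temperature.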
DRD3 agonist: D3 dopamine receptor (human) agonism; P35462; 410,000 compounds, 0.58% hits; max activation, %; D3R DiscoveRx beta-arrestin cells, luminescence, 90 min; in the data active = max activation above about 30%
Target sequence (P35462 whole entry, looked up): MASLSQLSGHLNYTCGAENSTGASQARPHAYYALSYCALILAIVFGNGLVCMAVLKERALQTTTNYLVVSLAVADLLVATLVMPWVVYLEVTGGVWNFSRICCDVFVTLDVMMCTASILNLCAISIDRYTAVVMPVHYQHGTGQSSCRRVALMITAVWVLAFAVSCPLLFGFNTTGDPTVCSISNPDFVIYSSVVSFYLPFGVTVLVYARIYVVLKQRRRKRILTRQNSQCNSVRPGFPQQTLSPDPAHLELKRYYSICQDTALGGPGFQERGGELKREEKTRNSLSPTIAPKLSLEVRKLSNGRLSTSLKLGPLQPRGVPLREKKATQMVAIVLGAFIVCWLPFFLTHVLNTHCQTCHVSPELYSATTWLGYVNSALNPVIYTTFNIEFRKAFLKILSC
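Cells at 1500/well, incubated overnight, then treated with pinned compounds (dopamine as control) for 90 min at 37 degrees C. DiscoveRx reagent added for 30 - 60 minutes at room temperature; luminescence read.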
DRD3 antagonist: antagonists of human D3 dopamine receptor. D3R cells, DiscoveRx beta-arrestin luminescence, antagonist mode; hits give low values. max response, negative = inhibition, %. P35462. AID 652054. 360,000 compounds, 2.5% hits; in the data active = max response below about -50%; inconclusive = no clear call, values can overlap the other calls
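Cells expressing the human receptor were seeded at 1500 cells/well, incubated overnight at 37 degrees C in 5% CO2, then exposed to library compounds with dopamine controls for 90 minutes at 37 degrees C before luminescent detection.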
Nrf2 ARE act: Nrf2 pathway activation. Potency, µM (titrated, usually from 46.1 µM), usual class: activators. AID 624171. 410,000 compounds, 0.31% hits. AREc32 ARE-luciferase reporter (MCF7-derived line), luminescence, 24 h; note: nearly all actives have a fitted effect of over 65% in size
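Steps: seed AREc32_Fluc cells (1000/well, 5% FBS OPTI-MEM); incubate overnight at 37 deg C; add 23 nL compound; incubate 24 hr; add Steady-Glo; hold 30 min RT; read luminescence.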
Of the large screens only hits and unclear results are named; the others gave an inactive call; ! = not confirmed by another sample. Unless noted, calls come from the whole dose curve; as a rule, active = well fitted curve in the direction sought with a large enough effect; inconclusive = small, poorly fitted or top-dose-only effect, or another doubt; inactive = no such curve, though single readings can be large; an effect the other way counts as inactive or inconclusive.

O=C(CN1CCCC1)Nc1ccc(Br)cc1	none
Cc1snc(S(=O)(=O)/C(C#N)=N\Nc2ccccc2)c1C#N	none
COc1ccc(CN2CCCC(C(=O)N3CCCCC3)C2)cc1OC (configuration not stated)	none
CCCN1CCN(CCCNC(=S)Nc2ccc3nc(N4CCN(CC)CC4)cc(C)c3c2)CC1	DRD3 antagonist inconclusive
Cc1ccc2oc(=O)c(/C=C(\O)CC(C)C)nc2c1	Nrf2 ARE act inconclusive
O=C(CCCCCN1C(=O)c2ccccc2C1=O)Nc1ccccc1	none
COc1ccc(N2CCN(c3nc4cc(C)ccc4cc3C=O)CC2)cc1	DRD3 agonist 31
CCCCCCC1CC(CSC(=N)N)OC1=O (configuration not stated)	DRD3 antagonist -58.6
CC(C)(C)n1ncc2c(=O)n(Cc3ccccc3SC(F)(F)F)cnc21	none (no result: DRD3 agonist, DRD3 antagonist, Nrf2 ARE act)
COCCn1c(SCC(=O)c2ccc(Cl)cc2)nnc1C(C)C	DRD3 antagonist -70, Nrf2 ARE act inconclusive
COc1cc(CN2CCCC(C(=O)N3CCc4ccccc4C3)C2)cc(OC)c1OC (configuration not stated)	DRD3 antagonist -70.5
CCCc1c(-c2cccc(Cl)c2)ncn1Cc1cccc(-c2ccccc2)c1	DRD3 agonist 52 (no result: GRP78 ERSR act, Nrf2 ARE act)
CC(C)(C)C1=CC(=Nc2ccccc2N)C=C(C(C)(C)C)C1=O	DRD3 antagonist -51
c1ccc(N=NC2=NN(c3ccccc3)CS2)cc1	DRD3 antagonist inconclusive, Nrf2 ARE act 8.9µM
C#CCSc1nnc(-c2cccc3ccccc23)o1	Nrf2 ARE act 11µM
CCc1ccc(S(=O)(=O)c2cn(CC(=O)Nc3ccc(C)cc3)c3ccccc3c2=O)cc1	none (no result: DRD3 antagonist)
N#C/C(=C(\O)Cc1ccccc1)c1nc2ccccc2[nH]1	none
COc1ccccc1C(=O)N[C@@H]1c2ccccc2C2(CCN(Cc3c(O)cccc3OC)CC2)[C@H]1O	none (no result: DRD3 agonist, DRD3 antagonist, Nrf2 ARE act)
COc1ccc(OC)c(C2=NO[C@@](CC(=O)O)(C(=O)Nc3ccc4c(c3)OCCO4)C2)c1	none
O=c1cc(N2CCCCC2)nc2n1CCCS2	DRD3 agonist 35
CCOC(=O)N1CCN(C2CC(=O)N(c3ccc(Oc4ccccc4)cc3)C2=O)CC1 (configuration not stated)	DRD3 agonist 53
COc1ccc2c(c1)Sc1ccccc1N2CCN(C)C	DRD3 antagonist -81
Cc1cccc(C)c1C(=NCCCN(C)C)c1ccccc1	DRD3 antagonist -78
CCC1(c2ccc(O)cc2)NC(=O)N(C)C1=O (configuration not stated)	none (no result: DRD3 agonist, DRD3 antagonist, Nrf2 ARE act)
CCCCCCSc1cccc(-c2nc3ccc(C)cn3c2NCc2ccccc2)c1	none
Cc1ccc(Nc2nc(Cl)c(C=O)s2)cc1Cl	Nrf2 ARE act inconclusive
CCCCCn1c(=N)n(CC(O)COc2cccc(C)c2)c2ccccc21 (configuration not stated)	none (no result: DRD3 antagonist)
CC(=O)N1CCc2cc(S(=O)(=O)N3c4ccccc4CC3C)ccc21 (configuration not stated)	DRD3 antagonist -51
CCOc1cccc(-c2nnc3sc(COc4ccccc4)nn23)c1	DRD3 agonist 38
CCN1C(=NCc2cccc(C(F)(F)F)c2)N[C@@H](c2cccc(C(F)(F)F)c2)C(C(=O)OC)=C1C	none (no result: DRD3 agonist, DRD3 antagonist, Nrf2 ARE act)
COc1ccc(/C=C/C(=O)c2ccccc2)c(OC)c1	GRP78 ERSR act inconclusive, Nrf2 ARE act inconclusive
CCOC(=O)CS(=O)(=O)c1nc(-c2ccccc2)cc(C(F)(F)F)n1	DRD3 antagonist -69, Nrf2 ARE act inconclusive
CCOc1cccc(CN2CCC(n3cc(C(=O)N4CCCCC4)nn3)CC2)c1O	none (no result: DRD3 agonist, DRD3 antagonist, Nrf2 ARE act)
COc1ccc(NC(=O)Nc2c[nH]c(=O)[nH]c2=O)c(OC)c1	none (no result: DRD3 antagonist)
CCCCC(=O)Nc1nc2ccc3nc(C)sc3c2s1	DRD3 antagonist -79.6
c1ccc(-c2nnnn2-c2ccccc2)cc1	none
COc1ccc2c(c1)c(CC(=O)Nc1nnc(C3CC3)s1)c(C)n2C(=O)c1ccc(Cl)cc1	DRD3 agonist 54
COCCCNC(=O)c1cc2c(=O)n3cccc(C)c3nc2s1	DRD3 agonist 32!
CCOc1ccc(-c2nc(CSCC(=O)NC3CC3)c(C)o2)cc1	none
C=C1NN(Cc2ccccc2)C(=O)N1c1ccc(OCc2ccccc2)cc1	none (no result: DRD3 agonist, DRD3 antagonist, Nrf2 ARE act)
Cc1cccc(NC(=O)NCCn2c(=O)oc3ccc(C)cc32)c1	none (no result: DRD3 antagonist)
O=C(NCC1CCC2(CCN(Cc3c[nH]c4ccccc34)CC2)O1)C1CCOCC1 (configuration not stated)	none (no result: DRD3 agonist, DRD3 antagonist, Nrf2 ARE act)
O=C(Cn1ncc(Cl)c(Cl)c1=O)c1ccc(Cl)cc1	DRD3 antagonist -55, Nrf2 ARE act inconclusive
Cc1cccc(NC(=O)CCN2CCN(C/C=C/c3ccccc3)CC2)c1	DRD3 antagonist -63.9
COc1ccc(-c2cc3c(=O)n(CC(=O)NCc4ccc(Cl)cc4)ncn3n2)cc1	none
C1=Cc2ccccc2/C1=C\c1cccc(/C=C2\C=Cc3ccccc32)c1	none (no result: DRD3 agonist, DRD3 antagonist, Nrf2 ARE act)
O=C1OC(c2ccccc2)=C/C1=C/N1CCOCC1	DRD3 antagonist -55
CCCCCOC(=O)CC(C(=O)OCCCCC)N1CCCCC1 (configuration not stated)	none
Cc1ccc(OCCOCCNC(C)C)c(Br)c1	DRD3 antagonist -74.7
CC(=O)c1cc2cccc(OC3(C)CCN(Cc4ccc5ccccc5c4)C3)c2o1 (configuration not stated)	DRD3 antagonist -70
Cc1cc(Br)cn2c(Cc3ccccc3)c(-c3cccc(Cl)c3)nc12	DRD3 antagonist -60 (no result: GRP78 ERSR act)
COc1ccc(CN(CCCN2CCOCC2)S(=O)(=O)N(C)C)cc1OC	none
O=[N+]([O-])c1ccc(N=Nc2ccc(O)c3ccccc23)cc1	DRD3 antagonist -71
CN(C)CC/C=C1/c2cc(F)ccc2Sc2ccc(Cl)cc21	DRD3 antagonist -84.3
CN1CCC(OC2c3ccccc3CCc3ccccc32)CC1	DRD3 antagonist -98.8
COC(=O)/C=C/c1ccc2c(c1)S(=O)(=O)N(C1CCCC1)[C@H]2CC(=O)OC	none (no result: DRD3 agonist, DRD3 antagonist, Nrf2 ARE act)
CCOC(=O)C(=Cc1ccc(-c2ccsc2C(=O)OC)o1)C(=O)OCC	Nrf2 ARE act inconclusive
COCCCNC(=O)C1CCN(c2cc(C)nc3c(-c4ccc(Cl)cc4)c(C)nn23)CC1	none (no result: DRD3 antagonist)
COc1ccc(-c2cc3c(=O)n(CC(=O)NCCCN4CCN(Cc5ccccc5)CC4)ncn3n2)cc1	DRD3 antagonist -67
O=C(CNCC1CCCCC1)Nc1ccccc1N1CCCCC1	none
O=C(NCC(c1ccco1)N1CCN(c2ccccc2)CC1)C(=O)NC1CCCCC1 (configuration not stated)	DRD3 agonist 37
N.N.N.N.N.N.N.N.N.N.N.N.N.N.O.O.[Ru+4].[Ru+5].[Ru+5]	none (no result: DRD3 agonist, DRD3 antagonist, Nrf2 ARE act)

Screening data from PubChem BioAssay.
